Laboratory results: PubChem BioAssay AID1117319 (Southern Research Institute, 2015)
The campaign covered roughly 260,000 compounds. About 1,500 (0.58%) were called active. Not shown: some 5% with an inconclusive outcome.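 How the source made its calls: active means inhibition above a set limit at one or more doses, reproduced on every date tested; inconclusive means results disagree between test dates, or hit never tested in dose response; inactive means the rest.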 These entries were drawn from the full list. Potency and affinity values are given separately.

What follows are compounds tested against Virion infectivity factor (Human immunodeficiency virus type 1 group M subtype B (isolate BH10)) + Virion infectivity factor (Human immunodeficiency virus type 1 group M subtype B (isolate BRU/LAI)) + Virion infectivity factor (Human immunodeficiency virus type 1 group M subtype B (isolate PCV12)) + Virion infectivity factor (Human immunodeficiency virus type 1 group M subtype B (isolate HXB2)) + DNA dC->dU-editing enzyme APOBEC-3G (Homo sapiens) (UniProt P69720+P69721+P69722+P69723+Q9HC16) (assay: HIV-1 Vif–A3G interaction blockers – biochemical, TR-FRET, GST-Vif 1-94, biotin-A3G peptide, dose response retest, primary screen (AID 1117319;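 further: Vif residues 1-94 fused to GST binding biotinylated APOBEC3G peptide 110-148; 0% = full assay without inhibitor and 100% = GST in place of GST-Vif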)). Conditions: TR-FRET GST-Vif / biotin-A3G peptide binding; active compounds read high.

inhibition, inactive:
CCc1nc2ccc(C(=O)NCCc3ccco3)cc2nc1CC 9.44%
O=C(NC1CCCCC1)c1cc(-c2ccco2)on1 2.76%
CCOCCCNC(=O)c1ccc2nc(-c3ccc(OC)c(OC)c3)c(-c3ccc(OC)c(OC)c3)nc2c1 -0.07%
C=CCNC(=O)c1ccc2nc(-c3ccccc3)c(-c3ccccc3)nc2c1 -4.35%
O=C(O)c1ccc2nc(-c3ccco3)c(-c3ccco3)nc2c1 -0.3%
CCc1nc2ccc(C(=O)NCc3ccco3)cc2nc1CC 3.69%
O=C(NCCO)c1ccc(Cl)c(Cl)c1 -3.78%
CCCNC(=O)c1ccc2nc(-c3ccccc3)c(-c3ccccc3)nc2c1 -1.93%
CC(=O)Nc1ccccc1S(=O)(=O)CC1CC1(Cl)Cl (configuration not stated) 4.64%
CC(=O)Nc1cccc(N(C)C)c1 6.55%
Cc1cc(NS(C)(=O)=O)c(=O)n(Cc2cccc(C(F)(F)F)c2)c1 0.67%
CSCC(=O)N1CCCC(CNC(=O)c2ccccc2Cl)C1 (configuration not stated) -7.52%
COc1ccc(OCCSc2ncccn2)cc1 -7.11%
COC(=O)c1nc(NC(=O)c2ccc(Br)cc2)n[nH]1 23.4%
CCOc1ccc(N(C)S(=O)(=O)c2ccc3[nH]cc(C(=O)NCCOC)c(=O)c3c2)cc1 0.42%
COc1ccc(-c2c(-c3ccc(O)cc3O)n[nH]c2C)cc1OC 6.2%
CCOc1cccc(C2C(C(=O)c3ccc(C)o3)=C(O)C(=O)N2c2nccs2)c1 (configuration not stated) -6.71%
O=C(N/N=C/c1ccc(OC(=O)c2ccccc2)c([N+](=O)[O-])c1)c1ccc(O)cc1 2.33%
CCOC(=O)N=Nc1c2ccccc2c2nc3no[nH]c3nc12 8.41%
Cc1ccc2cc(CN(C(=O)c3ccco3)c3cccc(C)c3C)c(=O)[nH]c2c1 -8.5%
C#Cc1ccc([C@@H]2C=C(C(=O)OCC=C)O[C@H](OCc3ccc(CO)cc3)C2)cc1 6.58%
N#C/C(=C/c1ccc(Br)o1)C(N)=O 10.3%
COc1ccc(NC(=O)/C(C#N)=C/c2ccc3c(c2)n(C)c(=O)n3C)cc1 1.72%
N#C/C(=C\c1ccc(-c2ccc(C(=O)O)cc2)o1)C(=O)Nc1ccc(F)cc1 15.6%
N#C/C(=C/c1ccc(F)cc1)C(N)=S -0.15%
COc1ccc(NC(=O)c2ccc(Br)o2)cc1 6.22%
COc1ccc(/C=C(\C#N)C(=O)Nc2ccc3[nH]c(=O)[nH]c3c2)cc1 11.7%
Cc1ccc(NC(=O)/C(C#N)=C/c2ccc(Sc3nc(C)cc(C)n3)o2)cc1 -1.36%
CCOCCCNC(=O)/C(C#N)=C/c1ccc([N+](=O)[O-])o1 26.7%
CC(=O)OC12CC3CC(C1)C(=NO)C(C3)C2 -2.41%
COc1ccc(Cn2cnc3c(NS(C)(=O)=O)c(C)c(C)cc32)cc1 -0.98%
Cc1ccc(-c2nc(CS(=O)CC(=O)NCCN3CCCCCC3)c(C)o2)cc1 (configuration not stated) -1.41%
COc1ccc(-n2c(SCC(=O)Nc3ccc(C(=O)O)cc3)nnc2-c2ccccc2)cc1OC 4.7%
O=C(N/N=C/c1cc(Br)c(O)c(Br)c1)c1cccnc1 -0.54%
Cc1cc(C)cc(NC(=O)c2ccc(NC(=O)C3C4CC5OC(=O)C3C5C4)cc2)c1 (configuration not stated) -3.35%
CCn1c(C)nnc1SCC(=O)Nc1cccc(C(F)(F)F)c1 -2.71%
CN(C(=O)c1ccc(C#N)cc1)c1nnc(-c2ccccn2)s1 -7.43%
CCc1ccc2nc3c(c(C(=O)O)c2c1)CCC3 23.1%
Cc1ccc2nc3c(c(C(=O)O)c2c1)CCC3 32.8%
Cc1c(C(=O)O)sc(=S)n1CCOc1ccccc1 5.91%
O=C(CCN1CCN(S(=O)(=O)c2ccc(Cl)cc2)CC1)Nc1ccc(F)cc1 1.22%
Cc1cc(O)c(C(C)C)cc1N=Cc1ccc(N(C)C)cc1 12.6%
Cc1cc(O)c(C(C)C)cc1N=Cc1ccccc1O -2.17%
COc1cccc(C=Nc2ccccc2C#N)c1O 14.7%
Cc1cc(O)c(C(C)C)cc1N=Cc1ccccc1[N+](=O)[O-] -2.95%
O=C(CC(O)(c1ccccc1)c1ccccc1)Nc1ccccn1 -5.64%
O=C1Nc2ccccc2C(=O)C1(Cl)Cc1ccccc1 (configuration not stated) 2.05%
Cc1ccc(OCC(=O)OCc2nc3scc(-c4ccccc4)c3c(=O)[nH]2)cc1C -11.5%
Cn1c(=O)c2c(nc(SCc3nn[nH]n3)n2Cc2ccccc2F)n(C)c1=O 26.4%
Cn1c(=O)c2c(nc(SCCCC#N)n2Cc2ccccc2F)n(C)c1=O 5.84%
COc1ccccc1-n1cnc2cc(NCc3ccccc3O)ccc21 5.69%
Cc1ccccc1-n1cnc2cc(NCc3cccs3)ccc21 4.79%
COc1ccc(CC(=O)Nc2ccc(S(=O)(=O)Nc3cc(C)nc(C)n3)cc2)cc1OC -3.26%
CC(C)c1ccc(CCNC(=O)CCNC(=O)c2ccc(Br)cc2)cc1 -4.69%
Oc1cccc(C=NCc2ccccc2)c1 -4.5%
COc1cccc(C=NCC(C)N=Cc2cccc(OC)c2O)c1O (configuration not stated) 1.39%
Oc1ccccc1C=NCC(O)c1ccccc1 (configuration not stated) 22%
Oc1c(Br)cc(Br)cc1C=NCc1ccccc1 -9.44%
COC(=O)c1ccc(C2C(Oc3ccccc3)C(=O)N2CCc2ccc(F)cc2)cc1 (configuration not stated) -5.73%
C=CCN(C(=O)CCS(=O)(=O)c1cccc2nsnc12)c1ccccc1 -10%
Cc1ccc(NC(=O)CN2C(=O)NC(C)(c3ccc(Cl)cc3)C2=O)cc1S(=O)(=O)N1CCOCC1 (configuration not stated) 19.2%
CC(=O)c1ccc(S(=O)(=O)Nc2ccc(C(=O)NCC(c3cccs3)N3CCOCC3)cc2)cc1 (configuration not stated) 3.75%
